From PubChem BioAssay AID1159580 (chemical genetic matrix, 2015)
Values joined by “and” are separate entries in the source; they are usually repeats but may differ in a detail not shown here. Identical values can stand only once. In all, about 5,500 compounds went through this assay and about 2,000 (36%) were called active. Roughly 18% stayed inconclusive and do not appear here. Rule as the data show it: active = normalized growth mostly below about 0.91 (no sharp cut-off); inconclusive = no clear call, values can overlap the other calls; inactive = mostly above about 0.92. The list shows a part of the results.

Experiment: chemical genetic growth profiling, strain panel (AID 1159580);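 also: tested at 20 µM; growth read once vehicle control cultures reached saturation at 30 °C; 1 = growth at the plate median or of vehicle wells; lower values mean less growth of the strain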
Conditions: growth OD

Measured: normalized growth

CN1CCN(C2=Nc3cc(Cl)ccc3Nc3ccccc32)CC1
inactive: S. cerevisiae deletion strains, locus YJR066W, strain TOR1, stronger effect = lower value 0.997 | S. cerevisiae deletion strains, locus YJR075W, strain HOC1, stronger effect = lower value 0.982 | S. cerevisiae deletion strains, locus YKL009W, strain mrt4, stronger effect = lower value 1.01 | S. cerevisiae deletion strains, locus YKL068W, stronger effect = lower value 1.01 | S. cerevisiae deletion strains, locus YKL085W, strain MDH1 (second series), stronger effect = lower value 1.04 | S. cerevisiae deletion strains, locus YKL085W, strain MDH1, stronger effect = lower value 1.04 | S. cerevisiae deletion strains, locus YKL160W, strain elf1, stronger effect = lower value 0.972 | S. cerevisiae deletion strains, locus YKL190W, strain CNB1, stronger effect = lower value 1.02 | S. cerevisiae deletion strains, locus YKR001C, strain vps1, stronger effect = lower value 1.03 | S. cerevisiae deletion strains, locus YKR026C, strain gcn3, stronger effect = lower value 0.988 | S. cerevisiae deletion strains, locus YKR091W, strain srl3, stronger effect = lower value 0.98 | S. cerevisiae deletion strains, locus YLL001W, strain dnm1, stronger effect = lower value 0.984 | S. cerevisiae deletion strains, locus YLL026W, stronger effect = lower value 1 | S. cerevisiae deletion strains, locus YLL041C, strain sdh2, stronger effect = lower value 0.992 | S. cerevisiae deletion strains, locus YLR027C, strain aat2, stronger effect = lower value 0.988 | S. cerevisiae deletion strains, locus YLR039C, strain RIC1, stronger effect = lower value 1.25 | S. cerevisiae deletion strains, locus YLR058C, strain SHM2, stronger effect = lower value 1.01 | S. cerevisiae deletion strains, locus YLR102C, strain apc9, stronger effect = lower value 1.02 | S. cerevisiae deletion strains, locus YLR113W, strain HOG1, stronger effect = lower value 1.01 | S. cerevisiae deletion strains, locus YLR221C, strain rsa3, stronger effect = lower value 1.01 | S. cerevisiae deletion strains, locus YLR258W, strain gsy2, stronger effect = lower value 0.983 | S. cerevisiae deletion strains, locus YLR262C, strain YPT6 (second series), stronger effect = lower value 1.05 | S. cerevisiae deletion strains, locus YLR262C, strain YPT6, stronger effect = lower value 1.2 | S. cerevisiae deletion strains, locus YLR268W, strain sec22, stronger effect = lower value 1.01 | S. cerevisiae deletion strains, locus YLR320W, strain mms22, stronger effect = lower value 0.952 | S. cerevisiae deletion strains, locus YLR330W, strain CHS5, stronger effect = lower value 1.02 | S. cerevisiae deletion strains, locus YLR342W, strain FKS1 (second series), stronger effect = lower value 1.04 | S. cerevisiae deletion strains, locus YLR342W, strain FKS1, stronger effect = lower value 0.953 | S. cerevisiae deletion strains, locus YLR357W, strain rsc2, stronger effect = lower value 1.01 | S. cerevisiae deletion strains, locus YLR370C, strain arc18, stronger effect = lower value 0.984 | S. cerevisiae deletion strains, locus YLR371W, strain rom2, stronger effect = lower value 1.03 | S. cerevisiae deletion strains, locus YLR384C, strain iki3, stronger effect = lower value 0.984 | S. cerevisiae deletion strains, locus YLR418C, strain cdc73, stronger effect = lower value 0.955 | S. cerevisiae deletion strains, locus YML016C, strain PPZ1, stronger effect = lower value 1.01 | S. cerevisiae deletion strains, locus YML032C, strain rad52, stronger effect = lower value 0.935 | S. cerevisiae deletion strains, locus YML120C, strain ndi1, stronger effect = lower value 0.98 | S. cerevisiae deletion strains, locus YML124C, strain tub3, stronger effect = lower value 1.02 | S. cerevisiae deletion strains, locus YMR058W, strain fet3, stronger effect = lower value 0.982 | S. cerevisiae deletion strains, locus YMR078C, strain ctf18, stronger effect = lower value 1.02 | S. cerevisiae deletion strains, locus YMR125W, strain sto1, stronger effect = lower value 0.943 | S. cerevisiae deletion strains, locus YMR129W, stronger effect = lower value 0.99 | S. cerevisiae deletion strains, locus YMR205C, strain PFK2, stronger effect = lower value 0.977 | S. cerevisiae deletion strains, locus YMR223W, strain ubp8, stronger effect = lower value 1.02 | S. cerevisiae deletion strains, locus YMR231W, strain pep5, stronger effect = lower value 0.986 | S. cerevisiae deletion strains, locus YMR263W, strain SAP30, stronger effect = lower value 0.986 | S. cerevisiae deletion strains, locus YMR307W, strain GAS1, stronger effect = lower value 1.1 | S. cerevisiae deletion strains, locus YNL067W, strain RPL9B, stronger effect = lower value 0.974 | S. cerevisiae deletion strains, locus YNL071W, strain lat1, stronger effect = lower value 0.937 | S. cerevisiae deletion strains, locus YNL128W, strain TEP1, stronger effect = lower value 0.991 | S. cerevisiae deletion strains, locus YNL153C, strain GIM3, stronger effect = lower value 0.993 and 1.01 | S. cerevisiae deletion strains, locus YNL175C, strain NOP13, stronger effect = lower value 0.999 | S. cerevisiae deletion strains, locus YNL183C, strain NPR1, stronger effect = lower value 0.99 | S. cerevisiae deletion strains, locus YNL209W, strain ssb2, stronger effect = lower value 0.973 | S. cerevisiae deletion strains, locus YNL224C, strain SQS1, stronger effect = lower value 1.01 | S. cerevisiae deletion strains, locus YNL233W, strain BNI4, stronger effect = lower value 0.988 | S. cerevisiae deletion strains, locus YNL248C, strain rpa49, stronger effect = lower value 0.957 | S. cerevisiae deletion strains, locus YNL250W, strain rad50, stronger effect = lower value 0.966 | S. cerevisiae deletion strains, locus YNL271C, strain bni1, stronger effect = lower value 1.01 | S. cerevisiae deletion strains, locus YNL298W, strain CLA4, stronger effect = lower value 0.984 | S. cerevisiae deletion strains, locus YNL307C, strain MCK1, stronger effect = lower value 0.995 | S. cerevisiae deletion strains, locus YNL322C, strain KRE1 (second series), stronger effect = lower value 0.956 | S. cerevisiae deletion strains, locus YNL322C, strain KRE1, stronger effect = lower value 1.01 | S. cerevisiae deletion strains, locus YNR049C, strain mso1, stronger effect = lower value 0.99 | S. cerevisiae deletion strains, locus YNR052C, strain pop2, stronger effect = lower value 1.01 | S. cerevisiae deletion strains, locus YOL006C, strain TOP1, stronger effect = lower value 0.988 | S. cerevisiae deletion strains, locus YOL012C, strain htz1 2.02 | S. cerevisiae deletion strains, locus YOL147C, strain pex11, stronger effect = lower value 1.02 | S. cerevisiae deletion strains, locus YOR001W, strain rrp6, stronger effect = lower value 0.996 | S. cerevisiae deletion strains, locus YOR061W, strain CKA2, stronger effect = lower value 1.01 | S. cerevisiae deletion strains, locus YOR069W, strain VPS5, stronger effect = lower value 1.07 | S. cerevisiae deletion strains, locus YOR070C, strain gyp1, stronger effect = lower value 0.989 | S. cerevisiae deletion strains, locus YOR080W, strain dia2, stronger effect = lower value 0.974 | S. cerevisiae deletion strains, locus YOR083W, strain WHI5, stronger effect = lower value 0.92 | S. cerevisiae deletion strains, locus YOR106W, strain vam3, stronger effect = lower value 0.978 | S. cerevisiae deletion strains, locus YOR136W, strain idh2, stronger effect = lower value 1.02 | S. cerevisiae deletion strains, locus YOR144C, strain elg1, stronger effect = lower value 1.01 | S. cerevisiae deletion strains, locus YOR184W, strain ser1, stronger effect = lower value 1.03 | S. cerevisiae deletion strains, locus YOR231W, strain MKK1, stronger effect = lower value 1.01 | S. cerevisiae deletion strains, locus YOR265W, strain rbl2, stronger effect = lower value 0.993 | S. cerevisiae deletion strains, locus YOR270C, strain vph1, stronger effect = lower value 0.96 | S. cerevisiae deletion strains, locus YOR290C, strain snf2, stronger effect = lower value 0.943 | S. cerevisiae deletion strains, locus YOR316C, strain cot1, stronger effect = lower value 1.03 | S. cerevisiae deletion strains, locus YPL051W, strain arl3, stronger effect = lower value 0.965 | S. cerevisiae deletion strains, locus YPL055C, strain LGE1, stronger effect = lower value 0.93 | S. cerevisiae deletion strains, locus YPL078C, strain atp4, stronger effect = lower value 0.959 | S. cerevisiae deletion strains, locus YPL106C, strain sse1, stronger effect = lower value 0.999 | S. cerevisiae deletion strains, locus YPL240C, strain hsp82, stronger effect = lower value 0.979 | S. cerevisiae deletion strains, locus YPL241C, strain CIN2, stronger effect = lower value 1.05 and 1 | S. cerevisiae deletion strains, locus YPL256C, strain CLN2, stronger effect = lower value 1.05 | S. cerevisiae deletion strains, locus YPR119W, strain clb2, stronger effect = lower value 1.01 | S. cerevisiae deletion strains, locus YPR141C, strain kar3, stronger effect = lower value 1.02 | S. cerevisiae deletion strains, locus YPR163C, strain tif3, stronger effect = lower value 1.01 | S. cerevisiae deletion strains, locus YPR167C, strain met16, stronger effect = lower value 1.02 | S. cerevisiae deletion strains, strain wtn01, stronger effect = lower value 1 | S. cerevisiae strains, strain wild type, stronger effect = lower value 1.02
